Experimental data from article PMC6792352, “Limited Chemical Structural Diversity Found to Modulate Thyroid Hormone Receptor in the Tox21 Chemical Library” (Environmental Health Perspectives, 2019).
Structures can show the parent of a compound that is named as a salt.

tested on: thyroid hormone receptor (endogenous TRα and TRβ); parameters: species or system GH3-TRE-Luc (rat pituitary); GH3-TRE-Luc luciferase reporter, antagonist mode against 1 nM T3, loss of signal, qHTS; settings: read-out: Average AC50 (uM) GH3-TRE-Antag, antagonist mode, 1 nM T3, no GH3 cytotoxicity hit

Compound | AC50
C=C1C[C@@H]2[C@H](CC[C@]3(C)C(=O)CC[C@@H]23)[C@@]2(C)C=CC(=O)C=C12 [Exemestane] | 34.6 µM
CCN(CC)CCO[C@H]1CC[C@@]2(C)C(=CC[C@@H]3[C@@H]2CC[C@]2(C)C(=O)CC[C@@H]32)C1 [3beta-(2-Diethylaminoethoxy)androst-5-en-17-one hydrochloride] | 22.5 µM
CCCCCCCCCCCC(=O)O [Dodecanoic acid] | 68.4 µM
CCCCC(C#N)(Cn1cncn1)c1ccc(Cl)cc1 (centres unmarked) [Myclobutanil] | 79 µM
O=Cc1ccc(Cl)c([N+](=O)[O-])c1 [4-Chloro-3-nitrobenzaldehyde] | 68.3 µM
COC(=O)C(C)N(C(=O)Cc1ccccc1)c1c(C)cccc1C (centres unmarked) [Benalaxyl] | > 90 µM
CCCCC[C@H](O)/C=C/[C@H]1[C@H](O)CC(=O)[C@@H]1C/C=C\CCCC(=O)O [Dinoprostone] | 4.68 µM
C#C[C@]1(O)CC[C@H]2[C@@H]3CCC4=C(CCC(=O)C4)[C@H]3CC[C@@]21C [Norethynodrel] | 16.4 µM
CO[C@@H]1[C@H](OC(=O)NC(=O)CCl)CC[C@]2(CO2)[C@H]1[C@@]1(C)O[C@@H]1CC=C(C)C [o-(Chloroacetylcarbamoyl)fumagillol] | 4.57 µM
CC[C@H](C)COC(=O)/C=C/c1ccc(N=Cc2ccc(OC)cc2)cc1 [(+)-2-Methylbutyl-4-methoxybenzyladine-4'-aminocyannate] | 62 µM
CC(C)c1ccc2oc3nc(N)c(C(=O)O)cc3c(=O)c2c1 [Amlenanox] | 32.7 µM
CCCCCCCCCCCCCCCC(=O)O[C@@H]1CC(C)=C(/C=C/C(C)=C/C=C/C(C)=C/C=C/C=C(C)/C=C/C=C(C)/C=C/C2=C(C)C[C@@H](OC(=O)CCCCCCCCCCCCCCC)CC2(C)C)C(C)(C)C1 [Physalien] | 39.2 µM
CCCOc1ccc(S(=O)(=O)N2CCN(CC)CC2)cc1-c1nc2c(CC)n(Cc3ccccn3)nc2c(=O)[nH]1 [UK-343664] | 76.4 µM
Nc1ccc(N)c(Cl)c1 [2-Chloro-1,4-diaminobenzene sulfate] | 50.5 µM
CCCCN(CCCC)CCC(O)c1cc2c(Cl)cc(Cl)cc2c2cc(C(F)(F)F)ccc12 (centres unmarked) [Halofantrine hydrochloride] | 15.6 µM
NNC(N)=S [Thiosemicarbazide] | 59.3 µM
CCOC(=O)C(C)Oc1ccc(Oc2cnc3cc(Cl)ccc3n2)cc1 (centres unmarked) [Quizalofop-ethyl] | 78.2 µM
CCCCCCCCCC/C=C/C1CC(=O)OC1=O (centres unmarked) [3-(Dodecenyl)dihydro-2,5-furandione] | > 90 µM
CC(=O)OCC(=O)[C@H]1CC[C@H]2[C@@H]3CCC4=CC(=O)CC[C@]4(C)[C@H]3CC[C@]12C [Deoxycorticosterone acetate] | 25.2 µM
C[C@]12CC[C@@H]3c4ccc(O)cc4CC[C@H]3[C@@H]1C[C@@H](O)[C@@H]2O [Estriol] | > 50 µM
CC1(C)S[C@@H]2[C@H](NC(=O)[C@H](N)c3ccccc3)C(=O)N2[C@H]1C(=O)OC1OC(=O)c2ccccc21 (some centres unmarked) [Talampicillin hydrochloride] | > 20 µM
NCCNCCN [Diethylenetriamine] | 18 µM
O=C(N[C@@H]1N=C(c2ccccc2F)c2cccc3c2N(CC3)C1=O)c1cc2ccccc2[nH]1 [N-[(3R)-1-(2-Fluorophenyl)-4-oxo-3,4,6,7-tetrahydro[1,4]diazepino[6,7,1-hi]indol-3-yl]-1H-indole-2-carboxamide] | 5.69 µM
C[C@]12CC[C@@H]3c4ccc(O)cc4CC[C@H]3[C@@H]1CC[C@H]2O [17alpha-Estradiol] | 27 µM
C/C(=C\c1csc(C)n1)[C@@H]1C[C@@H]2O[C@]2(C)CCC[C@H](C)[C@H](O)[C@@H](C)C(=O)C(C)(C)[C@@H](O)CC(=O)O1 [Epothilone B] | 0.0109 µM
Brc1cc(Oc2cc(Br)c(Br)c(Br)c2Br)c(Br)c(Br)c1Br [Octabromodiphenyl ether] | 10.5 µM
CC(=O)Oc1ccc(C2(c3ccc(OC(C)=O)cc3)C(=O)Nc3ccccc32)cc1 [Oxyphenisatin acetate] | > 50 µM
Cc1ccc(C(C)c2ccc(C)c(C)c2)cc1C [1,1-Bis(3,4-dimethylphenyl)ethane] | 70.8 µM
Nc1ccc(Br)cc1 [4-Bromoaniline] | 47.9 µM
